{
  "source": "PubChem BioAssay (NCI)",
  "note": "The panel holds about 83,000 compounds, 20% with a hit somewhere; the sample as a whole holds those more often.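 Interpretation: 100, growth as untreated; towards 0, rising growth inhibition; 0, no net growth; 0 to -100, cell death. Compounds scoring below 10 were considered active.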 Active and inactive are the calls of the source.",
  "data": [
    {"system": "HL-60(TB) leukemia", "assay": "NCI-60 one-dose screen, 48 h (100 = growth as untreated, 0 = no growth, -100 = all killed)", "details": "10 µM unless noted", "method": "Growth inhibition of the HL-60(TB) human tumor cell line is measured as a screen for anti-cancer activity. Cells are grown in 96 well plates and exposed to the test compound for 48 hours. Compounds are tested at a single concentration, which is 10^-5 M for most compounds. The reported endpoint is percent growth (GI% or GIPRCNT), where numbers from 0 - 100% represent growth inhibition, and numbers from -100% - 0 represent cell death. For example, a value of 40 represents 60% growth inhibition. A value of 0 means no net growth occurred over the course of the experiment. A value of -40 indicates 40% of cells at the beginning of the experiment died by the end of the experiment. A value of -100 means all cells are dead at the end of the experiment.\nNCI-60 Human Tumor Cell Lines Screen was performed using the standard one-dose NCI protocol, which is described in more detail at https://dtp.cancer.gov/discovery_development/nci-60/default.htm.\nCompounds with GIPRCNT values below 10 were considered active. Activity score was based on GIPRCNT using the following formula: […]\nScore is 0 for GIPRCNT values of 100 or above, 50 for GIPRCNT values of 0, and 100 for GIPRCNT values of -100.", "values": [
      {"smiles": "CCN(CCNc1ccc(C)c2sc3cc(Cl)ccc3c(=O)c12)CC(C)(C)O", "growth": "81.4% (inactive)"},
      {"smiles": "CCOC(=O)C(CCCCC(NC(C)=O)(C(=O)OCC)C(=O)OCC)(NC(C)=O)C(=O)OCC", "growth": "104% (inactive)"},
      {"smiles": "CSc1nc(-c2ccc(O)cc2O)c2c(=O)[nH]c(Nc3ccc(S(=O)(=O)Nc4nc(C)cc(C)n4)cc3)nc2n1", "growth": "114% (inactive)"},
      {"smiles": "N=C(N)N=Nc1ccc(NN=C(N)N)c2ccccc12", "growth": "113% (inactive)"},
      {"smiles": "COc1cc2nnc3c4cccnc4[nH]c3c2cc1OC", "growth": "-54.3% (active)"},
      {"smiles": "O=C(COc1ccc(/C=C2\\CSc3ccccc3C2=O)cc1)Nc1nccs1", "growth": "-22.4% (active)"},
      {"smiles": "CCC(C)(C)c1ccc(OCCCCCCN2CCN(c3ccc(C)c(Cl)c3)CC2)cc1", "growth": "84.5% (inactive)"},
      {"smiles": "CNC(=O)c1cc(Oc2ccc3nc(NC(=O)Nc4ccc(C(F)(F)F)cc4)sc3c2)ccn1", "growth": "120% (inactive)"},
      {"smiles": "O=C(O)c1cccc([N+](=O)[O-])c1", "growth": "107% (inactive)"},
      {"smiles": "O=c1c(/C=C/c2ccco2)nnc2sc(Nc3ccc(Cl)cc3)nn12", "growth": "101% (inactive)"},
      {"smiles": "COc1cccc(Oc2ccccc2NC(=O)CNC(=O)c2cccc3ccccc23)c1", "growth": "-25.2% [5 µM] (active)"},
      {"smiles": "O=C(O)/C=C\\C(=O)Nc1cccc2ccccc12", "growth": "56.7% (inactive)"},
      {"smiles": "COC(=O)c1nc(-c2ccc(C)cc2)oc1Sc1ccc(C)cc1", "growth": "91.4% (inactive)"},
      {"smiles": "Clc1nc(Cl)c2ncn(CC3(Cn4cnc5c(Cl)nc(Cl)nc54)COC3)c2n1", "growth": "-75.5% (active)"},
      {"smiles": "O=C1/C(=C\\c2cn(Cc3ccccc3)c3ccc(Br)cc23)c2ccccc2N1c1c(Cl)cccc1Cl", "growth": "97% (inactive)"},
      {"smiles": "CC(C)Nc1ccc(Nc2ccc(NC(C)C)cc2)cc1", "growth": "22.1% (inactive)"},
      {"smiles": "COC(=O)c1[nH]c(=O)c(C#N)c(C(=O)OC)c1C(=O)c1ccccc1", "growth": "94.8% (inactive)"},
      {"smiles": "O=C(Nc1ccccc1)Nc1ccc2cc3ccc(NC(=O)Nc4ccccc4)cc3nc2c1", "growth": "50.9% (inactive)"},
      {"smiles": "COc1cc2c(Nc3ccc(S(N)(=O)=O)cc3)ncnc2c(OC)c1OC", "growth": "91.5% (inactive)"},
      {"smiles": "Cc1cc(C(O)CN(C)C)cc2c1ccc1cc(C(C)C)ccc12", "note": "(stereo not given)", "growth": "-52.8% (active)"},
      {"smiles": "COc1ccc(C(=O)NC(=O)Nc2ccc3c(c2)NC(=O)/C3=C\\c2[nH]c(C)c(C(=O)O)c2C)cc1", "growth": "95.2% (inactive)"},
      {"smiles": "O=S(=O)(NCCNc1nccc(-c2c(-c3cccc(O)c3)nc3occn23)n1)c1cccc(F)c1", "growth": "76.6% (inactive)"},
      {"smiles": "Cc1ccc(C(=O)NN2C(=O)CSC2c2ccc(Cl)cc2)cn1", "note": "(stereo not given)", "growth": "139% (inactive)"},
      {"smiles": "COc1ccc2c(c1)nc(N)c1c3ccccc3cn21", "growth": "67.1% (inactive)"},
      {"smiles": "O=C(CC(=O)Nc1cccc(C(=O)O)c1)Nc1cccc(C(=O)O)c1", "growth": "113% (inactive)"},
      {"smiles": "COc1ccc2[nH]c(C(=O)OCc3ccc4c(Br)cc(Br)c(O)c4n3)cc2c1", "growth": "-32.7% (active)"},
      {"smiles": "O=C(CCCCC[P+](c1ccccc1)(c1ccccc1)c1ccccc1)NC(COC(=O)C(Cl)Cl)(COC(=O)C(Cl)Cl)COC(=O)C(Cl)Cl", "growth": "95.5% (inactive)"},
      {"smiles": "C[CH2][Pb]([CH2]C)([CH2]C)[O]C(=O)c1ccc(N)cc1", "growth": "56.1% (inactive)"},
      {"smiles": "NC(=O)NNC(=O)c1ccccc1", "growth": "103% (inactive)"},
      {"smiles": "O=C(O)CCCc1ccccc1", "growth": "109% (inactive)"},
      {"smiles": "COc1ccc2cc(-c3ccc(C(=O)NN)c(C)n3)ccc2c1", "growth": "104% (inactive)"},
      {"smiles": "Nc1c(S(=O)(=O)O)cc2c3c(cccc13)C(=O)OC2=O", "growth": "134% (inactive)"},
      {"smiles": "O=C(Nc1cccnc1Nc1ccc(Cl)cc1)c1cn(Cc2cccc(Oc3ccccc3)c2)nn1", "growth": "12.9% (inactive)"},
      {"smiles": "COc1ccc(OC)c(-c2ccc(-c3ccccc3N)c3[nH]c4ccccc4c23)c1", "growth": "93.4% (inactive)"},
      {"smiles": "CNC(=O)NN", "growth": "64% (inactive)"},
      {"smiles": "CCCC/C(=N\\N=C(N)N)c1ccc(F)cc1", "growth": "-30.9% (active)"},
      {"smiles": "OCC1OC2C(NC(=S)N2c2ccccc2)C(O)C1O", "note": "(stereo not given)", "growth": "90.8% (inactive)"},
      {"smiles": "COc1ccc(OC)c(Nc2nc3nonc3nc2Nc2cc(OC)ccc2OC)c1", "growth": "103% (inactive)"},
      {"smiles": "O=C1C=C(c2ccccc2)C(O)(c2ccccc2)C1", "note": "(stereo not given)", "growth": "85.2% (inactive)"},
      {"smiles": "COc1ccc2c(c1)sc1nc(-c3ccccc3)c(-c3cccc4ccccc34)n12", "growth": "6.59% (active)"}
    ]}
  ]
}
